The list is not random: actives were taken first. Their share in the collection is about 4.6%.
NFkB transloc pot: enhancers of NFkB p65 translocation in HUVEC – imaging, IL-1B stimulus, high-content imaging, primary screen | HUVEC IL-1B NFkB p65 nuclear translocation imaging | activation, % at 2 µM | actives 0.3% (n = 94,000) | AID 819, 2007;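 active = activation above 40%, about the mean plus 3 SD, also judged a hit on visual image review; inconclusive = activation above 40% but not a hit on visual review; inactive = activation not above 40% and no visual hit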;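 note: percent activation is computed from the nuclear over cytoplasmic p65 intensity ratio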
Cav32 inh: Cav3.2 calcium influx blockers – cell-based, Fluo-4 calcium fluorescence, FDSS, MLSMR library, primary screen; Voltage-dependent T-type calcium channel subunit alpha-1H (Homo sapiens), O95180; actives 4% (n = 100,000); Cav3.2-expressing cells; hits give low values; B-score at 10 µM; AID 449739, 2010;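 active = single-dose well whose peak fluorescence ratio is a statistical outlier from its plate by either plate-standardised score or position-corrected B-score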
Target sequence (O95180 whole entry, looked up): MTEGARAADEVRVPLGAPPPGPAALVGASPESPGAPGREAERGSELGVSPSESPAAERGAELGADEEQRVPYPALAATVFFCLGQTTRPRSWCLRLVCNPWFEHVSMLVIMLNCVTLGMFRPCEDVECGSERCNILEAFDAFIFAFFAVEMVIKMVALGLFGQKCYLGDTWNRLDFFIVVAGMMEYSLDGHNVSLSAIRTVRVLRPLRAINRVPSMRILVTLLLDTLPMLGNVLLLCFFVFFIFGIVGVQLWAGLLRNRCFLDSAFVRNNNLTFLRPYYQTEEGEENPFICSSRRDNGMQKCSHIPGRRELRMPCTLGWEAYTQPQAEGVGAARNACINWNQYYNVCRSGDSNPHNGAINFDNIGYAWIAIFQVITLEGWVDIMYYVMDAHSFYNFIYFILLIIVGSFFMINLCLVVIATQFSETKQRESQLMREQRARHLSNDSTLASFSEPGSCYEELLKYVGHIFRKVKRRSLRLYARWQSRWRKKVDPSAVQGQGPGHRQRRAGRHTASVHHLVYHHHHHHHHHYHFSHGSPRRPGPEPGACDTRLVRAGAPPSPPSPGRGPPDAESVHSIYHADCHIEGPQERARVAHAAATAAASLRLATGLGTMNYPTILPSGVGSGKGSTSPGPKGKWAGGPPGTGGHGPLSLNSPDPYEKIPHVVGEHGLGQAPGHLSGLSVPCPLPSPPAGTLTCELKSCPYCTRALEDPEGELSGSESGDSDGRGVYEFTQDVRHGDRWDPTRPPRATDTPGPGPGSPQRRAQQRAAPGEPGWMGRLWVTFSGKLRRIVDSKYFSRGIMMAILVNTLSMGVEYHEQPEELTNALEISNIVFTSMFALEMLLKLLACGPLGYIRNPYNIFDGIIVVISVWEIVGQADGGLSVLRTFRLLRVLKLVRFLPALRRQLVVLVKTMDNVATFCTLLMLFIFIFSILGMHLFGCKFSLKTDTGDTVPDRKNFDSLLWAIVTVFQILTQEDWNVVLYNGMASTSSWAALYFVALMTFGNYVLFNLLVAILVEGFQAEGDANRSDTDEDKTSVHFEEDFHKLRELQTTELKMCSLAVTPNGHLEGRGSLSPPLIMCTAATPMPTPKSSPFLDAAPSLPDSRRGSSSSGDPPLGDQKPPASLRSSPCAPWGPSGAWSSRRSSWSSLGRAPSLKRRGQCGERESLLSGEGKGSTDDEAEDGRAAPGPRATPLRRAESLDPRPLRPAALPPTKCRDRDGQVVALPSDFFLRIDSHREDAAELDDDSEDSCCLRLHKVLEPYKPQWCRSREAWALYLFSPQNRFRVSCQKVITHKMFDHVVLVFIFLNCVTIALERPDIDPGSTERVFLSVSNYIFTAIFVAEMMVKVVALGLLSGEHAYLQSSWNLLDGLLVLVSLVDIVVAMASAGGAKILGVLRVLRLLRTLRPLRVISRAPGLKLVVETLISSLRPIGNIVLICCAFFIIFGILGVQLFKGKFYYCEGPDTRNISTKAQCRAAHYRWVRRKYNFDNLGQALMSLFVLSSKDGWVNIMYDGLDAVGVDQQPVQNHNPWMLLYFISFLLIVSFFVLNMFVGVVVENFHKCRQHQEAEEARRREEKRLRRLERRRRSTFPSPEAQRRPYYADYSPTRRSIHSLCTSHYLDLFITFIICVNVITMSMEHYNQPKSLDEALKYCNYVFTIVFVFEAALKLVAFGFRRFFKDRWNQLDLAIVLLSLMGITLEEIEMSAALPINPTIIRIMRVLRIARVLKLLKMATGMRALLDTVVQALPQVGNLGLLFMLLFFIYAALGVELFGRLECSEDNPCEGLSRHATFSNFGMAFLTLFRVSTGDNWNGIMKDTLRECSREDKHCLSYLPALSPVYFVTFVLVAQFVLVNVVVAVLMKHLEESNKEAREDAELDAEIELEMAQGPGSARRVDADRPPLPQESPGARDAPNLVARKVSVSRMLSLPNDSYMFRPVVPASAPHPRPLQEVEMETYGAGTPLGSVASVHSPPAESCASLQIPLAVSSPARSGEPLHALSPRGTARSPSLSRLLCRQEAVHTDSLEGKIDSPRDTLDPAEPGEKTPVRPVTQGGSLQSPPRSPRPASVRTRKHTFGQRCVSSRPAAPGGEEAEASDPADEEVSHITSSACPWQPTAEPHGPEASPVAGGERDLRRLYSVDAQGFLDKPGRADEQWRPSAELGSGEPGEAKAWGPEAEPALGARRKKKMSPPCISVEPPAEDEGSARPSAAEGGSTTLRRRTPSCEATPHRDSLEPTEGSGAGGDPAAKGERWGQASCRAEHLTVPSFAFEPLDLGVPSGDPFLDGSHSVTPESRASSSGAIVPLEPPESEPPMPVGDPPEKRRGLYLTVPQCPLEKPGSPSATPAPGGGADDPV
sEH act: soluble epoxide hydrolase activators, primary screen, biochemical, human sEH; Bifunctional epoxide hydrolase 2 (Homo sapiens), P34913; purified human sEH enzymatic activity, activator screen; activation, % at 2 µM; actives 0.04% (n = 91,000); AID 717, 2007; in the data active = activation above about 37%
IL1B cytotox: cytotoxicity in IL-1B stimulated HUVEC, primary screen, cytotoxicity control for IL-1B NFkB translocation project, imaging, Hoechst nuclear count, IL-1B stimulus | cell count reduction, % at 2 µM | HUVEC cell count loss | actives 0.41% (n = 94,000) | AID 845, 2007;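 active = cell count reduction more than 3 SD above the screen-wide mean, cut at about 70% in these data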
sEH inhibitor: soluble epoxide hydrolase inhibitors, primary screen, biochemical, human sEH | recombinant human sEH enzymatic activity assay | AID 707, 2007 | actives 0.34% (n = 91,000) | inhibition, % at 2 µM; in the data active = inhibition above about 80%
IL1B NFkB inh: inhibitors of IL-1B driven NFkB p65 nuclear import, primary screen, imaging, HUVEC, IL-1B stimulus, high-content imaging. inhibition, % at 2 µM. AID 796, 2007. HUVEC IL-1B NFkB p65 nuclear translocation imaging. actives 0.43% (n = 94,000);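 active = inhibition above about 30% together with a positive call from visual inspection of the well image, limit read from the data; inconclusive = inhibition above a set limit but visual check negative; inactive = inhibition not above a set limit, visual check negative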;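 note: nuclear over cytoplasmic p65 intensity ratio measured by imaging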
Each line names hits and unclear results; the compound was inactive in the other large screens.

O=C(CN1C(=O)C2(OCCO2)c2ccccc21)c1ccc(F)cc1	none
O=c1cc(-c2ccccc2)c2ccc(O)c(CN3CCCCC3)c2o1	none (no result: Cav32 inh)
CCn1c(Sc2nc(C)nc3scc(-c4cccs4)c23)n[nH]c1=O	none
O=C(Nc1ccc(Cl)cc1)N1CCCN(Cc2ccc(F)cc2)C1	none (no result: NFkB transloc pot, IL1B cytotox, IL1B NFkB inh)
CCOC(=O)CSc1nc2cc3c(cc2cc1CC)OCCO3	Cav32 inh -4.6
CCCCOCCCNC(=O)N[C@@H](CC(C)C)C(=O)O	none (no result: sEH act, sEH inhibitor)
COc1ccc(Nc2nc(C)c3ccccc3n2)cc1	none
CCCCSc1nc(SCC(=O)NCc2ccco2)c2c3c(sc2n1)COC(C)(CC)C3 (centres undefined)	Cav32 inh -5.47
Cc1ccc(NC(=O)CC(O)(C(F)(F)F)C(F)(F)F)cc1	none
COc1ccc(Cl)cc1CN1CCN(c2nc(C)cc(C)c2C#N)CC1	none
Cc1cccc(C(=O)O/N=C(\N)c2ccc(Br)cc2)c1	none
CCOC(=O)COc1ccc(S(=O)(=O)c2ccc(OCC(=O)OCC)cc2)cc1	Cav32 inh -6.1
CC(C)(C)NC(=O)CN(C(=O)Cn1nnc(-c2ccccc2F)n1)c1cccc2c1CCCC2	Cav32 inh -3.1
CCCCOc1ccccc1NC(=O)C=C(C)C	none
CC(C)(C)c1ccc(CN2C3=NCCCN3c3ccccc32)cc1	Cav32 inh -6.3, IL1B cytotox 75
CCOC(=O)C1=C(CC)OC(N)=C(C#N)C1c1cccs1 (centres undefined)	none
CCN(c1ccccc1)c1cc(C)nc2ncnn12	none (no result: NFkB transloc pot, sEH act, IL1B cytotox, sEH inhibitor, IL1B NFkB inh)
COc1ccc(-c2noc(CCC(=O)N3CCN(c4cccc(C(F)(F)F)c4)CC3)n2)cc1	Cav32 inh -4.8
CCN(CC)S(=O)(=O)c1cccc(C(=O)N[C@H](C(=O)OCC(=O)Nc2ccccc2)C(C)C)c1	Cav32 inh -9.2
COc1cccc(Nc2nnc(SCC(=O)N(CC(C)C)CC(C)C)s2)c1	Cav32 inh -7.2
O=S(Cc1cc(Oc2ccccc2)nc(-c2ccccc2)n1)c1ccccc1 (centres undefined)	Cav32 inh -6.6
COC(=O)c1ccccc1NC(=O)CN(C1CCCCC1)S(C)(=O)=O	none
CCOC(=O)c1sc(NC(=O)CSc2nc(C)cc(-c3ccccc3)n2)c(C#N)c1C	none
O=C1c2ccccc2-c2onc3ccc(NCc4ccco4)c1c23	Cav32 inh -4.13 (no result: NFkB transloc pot, sEH act, IL1B cytotox, sEH inhibitor, IL1B NFkB inh)
Cc1ccc2cc(/C=C3\N=C(c4ccccc4)OC3=O)c(N3CCOCC3)nc2c1	Cav32 inh -6.6
CCOc1cc(NC(=S)NCC(C)C)c(OCC)cc1NC(=O)c1cccs1	none
O=C(CSc1ncnc2sc3c(c12)CCCC3)N1CCC(c2noc3ccc(F)cc23)CC1	none
Cc1cc(CNC(=O)[C@H]2C[C@@H]2[C@H](NP(=O)(c2ccccc2)c2ccccc2)c2ccccc2)nn1C	none (no result: NFkB transloc pot, sEH act, IL1B cytotox, sEH inhibitor, IL1B NFkB inh)
Cc1cc(C)nc(NC(=O)c2cnc3sccn3c2=O)n1	none (no result: Cav32 inh)
Cn1c(SCC(=O)NCC2CCCO2)nnc1-c1c[nH]c2ccccc12 (centres undefined)	none
Cn1c(C(=O)N2CCCC(C(=O)NCCCSC3CCCCC3)C2)cc2sccc21 (centres undefined)	sEH inhibitor 92 (no result: Cav32 inh)
Cc1c(C(=O)NCC2COc3ccccc3O2)oc2ccc(S(=O)(=O)N3CCOCC3)cc12 (centres undefined)	none (no result: Cav32 inh)
Nc1nn(S(=O)(=O)c2cccc3nsnc23)cc1-c1ccc(Br)cc1	Cav32 inh -5.92
Cn1c(=O)c2ncn(CC(=O)Nc3ccc4c5c(cccc35)CC4)c2n(C)c1=O	none
CCOC(=O)c1cc2c(=O)n3cccc(C)c3nc2n(CCCOC)c1=NC(=O)c1cccnc1	none (no result: sEH act, sEH inhibitor)
O=C(c1ccccc1)c1coc2ccc(O)c(Cl)c12	none
COC(=O)c1ccc(Cl)c(NS(=O)(=O)c2ccc3c(c2)OCCO3)c1	Cav32 inh -5.4
CN(Cc1ccccc1)C(=O)CCS(=O)(=O)c1ccc2c(c1)n(C)c(=O)c(=O)n2C	Cav32 inh -4.9 (no result: NFkB transloc pot, sEH act, IL1B cytotox, sEH inhibitor, IL1B NFkB inh)
Oc1c(Cl)cc(Cl)cc1/C=N/c1nccs1	Cav32 inh -9.3
CC1=CC(C)(C)N2C(=O)C3(N=C(N)NC(Nc4ccccc4)=N3)c3cc(C)cc1c32 (centres undefined)	Cav32 inh -3.7
O=C(NCC(c1cccnc1)N1CCOCC1)c1ccc2c(c1)OCO2 (centres undefined)	IL1B NFkB inh 36
COc1ccc(SCC(=O)c2cc(C)c(OC(=S)N(C)C)c(C)c2)cc1	Cav32 inh -4.5
O=C(CN(C(=O)CSc1nc2ccccc2o1)c1cccc(F)c1)NC1CCCCC1	Cav32 inh -5.6
CCN1/C(=C/c2ccc3ccccc3[n+]2CC)C=Cc2ccccc21	Cav32 inh -5.4 (no result: NFkB transloc pot, IL1B cytotox, IL1B NFkB inh)
COC(=O)C1CCN(c2nc3ccccc3nc2C(C#N)C(=O)NCCc2ccccc2)CC1 (centres undefined)	none (no result: NFkB transloc pot, sEH act, IL1B cytotox, sEH inhibitor)
Cc1c(C(=O)NCC2COc3ccccc3O2)oc2ccc(S(=O)(=O)N3CC(C)CC(C)C3)cc12 (centres undefined)	Cav32 inh -3.9
CC(C)(CC(=O)O)Cc1nc(-c2ccc(Cl)cc2)no1	none
COc1ccc(C(=O)NC(=S)NNC(=O)Cc2cccs2)cc1	Cav32 inh -4.92
COc1ccccc1NC(=O)CNC(=O)c1ccccc1C	none
CCOc1cc2nc(-c3ccc(OC)c(OC)c3)nc(N3CCOCC3)c2cc1OC	Cav32 inh -6 (no result: sEH act, sEH inhibitor)
Cc1ccc(CSc2nc3c(c(N(C)C)n2)CCCC3)cc1	none
OCCCc1nc2n(n1)C(c1cccs1)C=C(c1ccc(Br)cc1)N2 (centres undefined)	Cav32 inh -7.94
O=C(Nc1ccc2c(c1)OCCO2)C1CCCN(S(=O)(=O)Cc2ccccc2)C1 (centres undefined)	none
Cc1ccc(C)c(NC(=O)c2cc3c([nH]c4ccccc43)c(C)n2)c1	none
COc1ccc(-c2cnc(SCC(=O)Nc3ccc4c(c3)OCO4)n2Cc2ccco2)cc1	Cav32 inh -4.1
CCOC(=O)N1CCC(NC(=O)c2cc(C(=O)Nc3ccc(OCC)cc3)ccc2CO)CC1	none
Cc1cccc(Cc2cnc(NC(=O)c3ccc(C)o3)s2)c1	Cav32 inh -6
Cc1cc(Cl)c(OCCCSc2nc(C)cc(=O)[nH]2)c(Br)c1	IL1B cytotox 90
Nc1c(C(=O)OCC2CCCO2)c2nc3ccccc3nc2n1C1CCCCC1 (centres undefined)	none
CC(C)CCNc1cc(=O)n(C)c(=O)n1C	none (no result: NFkB transloc pot, sEH act, IL1B cytotox, sEH inhibitor, IL1B NFkB inh)
O=C(Nc1ccccc1)C1CC2CCCC(C1)C2=O (centres undefined)	none
O=C(c1cc2ccccc2oc1=O)N(Cc1cccs1)Cc1ccccc1Cl	Cav32 inh -7.12, IL1B cytotox 93.5
